Here are results for 25 compounds from the supplement of paper PMC13380429.

Test [1] deals with Vero E6 infected with SARS-CoV-2. Briefly: morphology score (similarity to uninfected cells); higher = more like uninfected cells. To be noted: 24 h.
Test [2] has the same test system. Kind of test: SARS-CoV-2 infection rate relative to infected DMSO; higher = more infection, active = 60 or less. To be noted: 24 h.

In turn, `N=C(N)NC(=N)Nc1ccccc1` [1-phenylbiguanide] (10 µM) registered a morphology score in test [1] of 0.219. Besides, in test [2], the SARS-CoV-2 infection rate was 86.5% (inactive).
The like results for `CCOc1cc(C(=O)N2CCC(N3CCN(C)CC3)CC2)ccc1Nc1ncc2c(n1)N(C1CCCC1)c1ccccc1C(=O)N2C` (10 µM) were, in that order, -0.264 and 122% (inactive).
Taken in the same sequence, the figures for `C=CCN1CCc2nc(N)sc2CC1` [talipexole] (10 µM) were -0.1 and 104% (inactive).
Taken in the same sequence, the figures for `C[C@H](Nc1cc(NS(=O)(=O)N2CCC2)nc(SCc2cccc(F)c2F)n1)[C@@H](O)CO` (10 µM) were 0.112 and 99% (inactive).
`CNC(=O)[C@@H](NC(=O)[C@H](CC(C)C)[C@H](O)C(=O)NO)C(C)(C)C` [marimastat] (10 µM) came in with a morphology score in test [1] of -0.0923. In addition, the SARS-CoV-2 infection rate in test [2] was 118% (inactive).
The compound `CN1CCC(=C2c3ccccc3CCc3sccc32)CC1` [pizotifen] (10 µM) gave a morphology score in test [1] of 0.285. Further, the SARS-CoV-2 infection rate in test [2] is 94.5% (inactive).
The like results for `C[C@@H]1C[C@H]2[C@@H]3CCC4=CC(=O)C=C[C@]4(C)[C@@]3(Cl)[C@@H](O)C[C@]2(C)[C@@]1(OC(=O)c1ccco1)C(=O)CCl` (10 µM) were, in that order, 0.481 and 78% (inactive).
For the compound `Nc1nonc1/C(=N/O)Nc1ccc(F)c(Cl)c1` (10 µM), the morphology score in test [1] is 0.043. For the same compound, the SARS-CoV-2 infection rate in test [2] was 112% (inactive).
The like results for `NC(=O)C[S+]([O-])C(c1ccccc1)c1ccccc1` (stereo not given) (10 µM) were, in that order, 0.113 and 106% (inactive).
The like results for `Nc1nc(=O)n([C@@H]2CS[C@H](CO)O2)cc1F` [emtricitabine] (10 µM) were, in that order, 0.154 and 114% (inactive).
Take `C=C1CC[C@H](O)C/C1=C/C=C1\CCC[C@]2(C)[C@@H]([C@H](C)CCCC(C)C)CC[C@@H]12` [cholecalciferol] (10 µM): the morphology score in test [1] is -0.0066. Further, the SARS-CoV-2 infection rate in test [2] was 96.5% (inactive).
The like results for `CCCCCCCCc1ccc(CCC(N)(CO)CO)cc1` [fingolimod] (10 µM) were, in that order, 0.717 and 26.5% (active).
The like results for `N#CCC1(n2cc(-c3ncnc4[nH]ccc34)cn2)CN(C2CCN(C(=O)c3ccnc(C(F)(F)F)c3F)CC2)C1` [itacitinib] (10 µM) were, in that order, 0.22 and 97.5% (inactive).
The like results for `NS(=O)(=O)c1cc(Cl)c(Cl)c(S(N)(=O)=O)c1` [diclofenamide] (10 µM) were, in that order, 0.298 and 84.5% (inactive).
Turning to `CC(=O)OCC(=O)[C@@]12OC3(CCCC3)O[C@@H]1C[C@H]1[C@@H]3CCC4=CC(=O)C=C[C@]4(C)[C@@]3(F)[C@@H](O)C[C@@]12C` [amcinonide] (10 µM), the morphology score in test [1] is 0.114. For the same compound, the SARS-CoV-2 infection rate in test [2] is 110% (inactive).
Taken in the same sequence, the figures for `C[C@@]1(CO)[C@H](O)CC[C@@]2(C)[C@H]1CC[C@H]1C[C@@H]3C[C@@]12CC[C@]3(O)CO` [aphidicolin] (0.833333 µM) were -0.0875 and 106% (inactive).
The like results for `O=C(N[C@@H]1CC[C@@H](c2cccc(F)c2F)CN(CC(F)(F)F)C1=O)N1CCC(n2c(=O)[nH]c3ncccc32)CC1` [telcagepant] (10 µM) were, in that order, 0.0561 and 102% (inactive).
With `COC(=O)Nc1ccc(-c2nc(N3CCOCC3)c3cnn(C4CCN(Cc5cccnc5)CC4)c3n2)cc1` (10 µM), the morphology score in test [1] is -0.198. The SARS-CoV-2 infection rate in test [2] is 104% (inactive).
The like results for `C[C@H]1O[C@@H](O[C@H]2CC[C@@]3(C)[C@H](CC[C@@H]4[C@@H]3C[C@@H](O)[C@]3(C)[C@@H](C5=CC(=O)OC5)CC[C@]43O)C2)C[C@H](O)[C@@H]1O[C@H]1C[C@H](O)[C@H](O[C@H]2C[C@H](O)[C@H](O[C@@H]3O[C@H](CO)[C@@H](O)[C@H](O)[C@H]3O)[C@@H](C)O2)[C@@H](C)O1` [deslanoside] (0.833333 µM) were, in that order, -0.123 and 114% (inactive).
The like results for `CS(=O)(=O)c1ccc([C@@H](O)[C@@H](CO)NC(=O)C(Cl)Cl)cc1` [thiamphenicol] (10 µM) were, in that order, -0.172 and 118% (inactive).
`O=C(O)CCN(O)C(=O)CCCCCCCCC1CC1` (10 µM) returned a morphology score in test [1] of 0.0952. Moreover, the SARS-CoV-2 infection rate in test [2] is 102% (inactive).
Taken in the same sequence, the figures for `O=C1c2ccccc2C(=O)c2ccccc21` [anthraquinone] (10 µM) were 0.166 and 103% (inactive).
The like results for `C[C@]12CCC(=O)C=C1C=C[C@@H]1[C@@H]2CC[C@@]2(C)[C@H]1CC[C@@]21CCC(=O)O1` [canrenone] (10 µM) were, in that order, 0.219 and 94% (inactive).
The like results for `O=c1cc(-c2ccc(O)c(O)c2)oc2cc(O)cc(O)c12` [luteolin] (10 µM) were, in that order, 0.167 and 110% (inactive).
Take `CCOC(=O)[C@H](CCc1ccccc1)N[C@@H](C)C(=O)N1[C@H](C(=O)O)C[C@H]2CCCC[C@@H]21` [trandolapril] (10 µM): the morphology score in test [1] is 0.00679. Also, the SARS-CoV-2 infection rate in test [2] is 106% (inactive).
